Targets with a hit are over-represented here; the source holds about 7,900 in all. About 0.6% of all pairs of compound and target were hits. Unmarked numbers belong to inactive results.
Each target was assayed with C1=CC2=NC=CN=C2C=C1/C=C/3\C(=O)NC(=O)S3 (assay: log2 fold change, soluble protein after heating vs DMSO (PISA); higher = thermal stabilisation; K562 cells, 10 uM, 30 min; active = over 0.2 and 3.5 SD of the protein, either way, in both replicates (recomputed)).
How it was run: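 K562 cells at 2×10^6 cells/mL were given 10 μM compound for 30 min. Aliquots then went through 3 min of heating across 48°C-58°C, were pooled, and were extracted in PBS with 0.5% NP-40 at 4°C, and the supernatant after 21,000xg for 90 min was quantified by TMTpro 16plex LC-MS/MS with channel sums equalised. Thermal stability relative to control samples, from duplicates, is given as log2 fold change.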
UniProt Q6QNY0, sequence (Q6QNY0 whole entry, looked up): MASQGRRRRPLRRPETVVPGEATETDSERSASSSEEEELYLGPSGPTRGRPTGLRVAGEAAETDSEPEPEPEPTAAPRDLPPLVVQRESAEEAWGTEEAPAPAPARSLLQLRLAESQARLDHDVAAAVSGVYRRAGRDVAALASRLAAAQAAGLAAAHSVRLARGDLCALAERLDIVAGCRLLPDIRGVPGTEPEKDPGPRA
UniProt Q07960, sequence (Q07960 whole entry, looked up): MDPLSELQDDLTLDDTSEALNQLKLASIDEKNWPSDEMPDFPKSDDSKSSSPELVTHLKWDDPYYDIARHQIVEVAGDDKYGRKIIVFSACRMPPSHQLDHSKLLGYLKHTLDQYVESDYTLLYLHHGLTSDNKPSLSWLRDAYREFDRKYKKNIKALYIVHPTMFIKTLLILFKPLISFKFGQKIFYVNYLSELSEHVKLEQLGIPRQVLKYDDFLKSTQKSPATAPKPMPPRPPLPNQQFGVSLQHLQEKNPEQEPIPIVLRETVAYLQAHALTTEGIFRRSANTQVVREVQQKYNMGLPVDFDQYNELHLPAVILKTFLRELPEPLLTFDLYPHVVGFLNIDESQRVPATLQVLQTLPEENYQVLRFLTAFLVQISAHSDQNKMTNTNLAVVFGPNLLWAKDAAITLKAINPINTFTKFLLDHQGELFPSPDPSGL
UniProt Q99943, sequence (Q99943 whole entry, looked up): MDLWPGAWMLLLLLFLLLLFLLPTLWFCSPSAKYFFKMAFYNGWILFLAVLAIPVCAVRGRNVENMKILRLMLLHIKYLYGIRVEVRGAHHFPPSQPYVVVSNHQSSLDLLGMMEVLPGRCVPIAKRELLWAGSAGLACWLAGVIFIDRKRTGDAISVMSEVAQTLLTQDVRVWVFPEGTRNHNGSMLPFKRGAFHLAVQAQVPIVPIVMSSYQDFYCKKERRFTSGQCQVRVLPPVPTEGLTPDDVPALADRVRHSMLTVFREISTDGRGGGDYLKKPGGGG
UniProt Q9Y6H3, sequence (Q9Y6H3 whole entry, looked up): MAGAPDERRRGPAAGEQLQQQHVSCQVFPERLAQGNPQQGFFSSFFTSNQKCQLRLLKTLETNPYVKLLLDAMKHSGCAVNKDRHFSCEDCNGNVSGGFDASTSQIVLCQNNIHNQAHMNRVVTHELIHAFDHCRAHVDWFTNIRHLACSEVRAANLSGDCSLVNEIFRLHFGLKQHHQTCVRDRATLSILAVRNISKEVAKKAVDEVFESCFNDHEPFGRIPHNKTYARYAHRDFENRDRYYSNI
UniProt Q8NBU5, sequence (Q8NBU5 whole entry, looked up): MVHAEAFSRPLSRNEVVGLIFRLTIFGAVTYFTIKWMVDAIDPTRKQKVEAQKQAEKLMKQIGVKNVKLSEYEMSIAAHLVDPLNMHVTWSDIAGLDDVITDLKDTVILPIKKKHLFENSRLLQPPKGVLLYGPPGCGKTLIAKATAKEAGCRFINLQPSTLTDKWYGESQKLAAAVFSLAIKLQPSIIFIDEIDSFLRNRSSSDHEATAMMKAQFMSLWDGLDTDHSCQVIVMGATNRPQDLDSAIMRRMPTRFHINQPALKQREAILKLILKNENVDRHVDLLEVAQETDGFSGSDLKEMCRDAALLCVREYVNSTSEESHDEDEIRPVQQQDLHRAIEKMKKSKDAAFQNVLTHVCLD
UniProt O43865, sequence (O43865 whole entry, looked up): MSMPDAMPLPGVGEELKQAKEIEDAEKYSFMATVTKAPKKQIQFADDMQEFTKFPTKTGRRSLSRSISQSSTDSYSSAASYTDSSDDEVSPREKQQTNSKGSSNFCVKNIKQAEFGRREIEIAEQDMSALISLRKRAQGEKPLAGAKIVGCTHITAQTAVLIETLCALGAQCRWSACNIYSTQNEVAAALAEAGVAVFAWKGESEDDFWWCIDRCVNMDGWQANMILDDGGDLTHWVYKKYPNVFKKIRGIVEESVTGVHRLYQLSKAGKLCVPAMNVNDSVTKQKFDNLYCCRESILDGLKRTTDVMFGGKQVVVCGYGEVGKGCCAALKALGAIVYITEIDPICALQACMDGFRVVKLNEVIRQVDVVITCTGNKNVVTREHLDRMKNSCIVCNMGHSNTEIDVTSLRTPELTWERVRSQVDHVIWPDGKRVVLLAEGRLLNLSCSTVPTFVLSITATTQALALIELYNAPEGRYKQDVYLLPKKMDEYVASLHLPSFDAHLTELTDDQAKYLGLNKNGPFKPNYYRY
UniProt P17707, sequence (P17707 whole entry, looked up): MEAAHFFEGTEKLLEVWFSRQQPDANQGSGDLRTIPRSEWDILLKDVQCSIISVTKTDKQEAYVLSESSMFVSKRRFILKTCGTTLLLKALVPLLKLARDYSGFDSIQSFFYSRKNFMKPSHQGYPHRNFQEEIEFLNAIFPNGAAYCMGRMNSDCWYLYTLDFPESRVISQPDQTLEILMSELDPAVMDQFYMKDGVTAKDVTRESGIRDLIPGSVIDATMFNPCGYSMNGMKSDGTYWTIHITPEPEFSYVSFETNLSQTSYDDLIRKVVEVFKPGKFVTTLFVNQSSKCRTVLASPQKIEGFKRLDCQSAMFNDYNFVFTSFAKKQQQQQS
UniProt O00116, sequence (O00116 whole entry, looked up): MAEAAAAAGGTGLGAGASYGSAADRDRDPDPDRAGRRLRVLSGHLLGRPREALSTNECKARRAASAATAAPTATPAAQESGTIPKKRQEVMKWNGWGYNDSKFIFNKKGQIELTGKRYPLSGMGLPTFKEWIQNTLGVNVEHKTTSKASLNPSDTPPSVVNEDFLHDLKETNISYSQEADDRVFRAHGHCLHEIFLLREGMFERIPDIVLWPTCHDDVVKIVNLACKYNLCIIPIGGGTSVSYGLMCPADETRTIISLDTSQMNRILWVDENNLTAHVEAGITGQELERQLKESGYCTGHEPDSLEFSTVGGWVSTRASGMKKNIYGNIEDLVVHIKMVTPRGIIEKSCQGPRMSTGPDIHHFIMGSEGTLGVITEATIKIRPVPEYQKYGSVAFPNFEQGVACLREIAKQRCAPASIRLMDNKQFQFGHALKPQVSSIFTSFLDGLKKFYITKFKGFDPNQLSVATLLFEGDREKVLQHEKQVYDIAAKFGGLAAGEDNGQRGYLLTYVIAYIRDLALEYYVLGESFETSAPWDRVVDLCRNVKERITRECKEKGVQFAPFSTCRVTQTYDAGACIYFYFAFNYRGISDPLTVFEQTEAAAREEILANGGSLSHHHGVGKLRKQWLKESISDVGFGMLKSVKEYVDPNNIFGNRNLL
UniProt Q9NP58, sequence (Q9NP58 whole entry, looked up): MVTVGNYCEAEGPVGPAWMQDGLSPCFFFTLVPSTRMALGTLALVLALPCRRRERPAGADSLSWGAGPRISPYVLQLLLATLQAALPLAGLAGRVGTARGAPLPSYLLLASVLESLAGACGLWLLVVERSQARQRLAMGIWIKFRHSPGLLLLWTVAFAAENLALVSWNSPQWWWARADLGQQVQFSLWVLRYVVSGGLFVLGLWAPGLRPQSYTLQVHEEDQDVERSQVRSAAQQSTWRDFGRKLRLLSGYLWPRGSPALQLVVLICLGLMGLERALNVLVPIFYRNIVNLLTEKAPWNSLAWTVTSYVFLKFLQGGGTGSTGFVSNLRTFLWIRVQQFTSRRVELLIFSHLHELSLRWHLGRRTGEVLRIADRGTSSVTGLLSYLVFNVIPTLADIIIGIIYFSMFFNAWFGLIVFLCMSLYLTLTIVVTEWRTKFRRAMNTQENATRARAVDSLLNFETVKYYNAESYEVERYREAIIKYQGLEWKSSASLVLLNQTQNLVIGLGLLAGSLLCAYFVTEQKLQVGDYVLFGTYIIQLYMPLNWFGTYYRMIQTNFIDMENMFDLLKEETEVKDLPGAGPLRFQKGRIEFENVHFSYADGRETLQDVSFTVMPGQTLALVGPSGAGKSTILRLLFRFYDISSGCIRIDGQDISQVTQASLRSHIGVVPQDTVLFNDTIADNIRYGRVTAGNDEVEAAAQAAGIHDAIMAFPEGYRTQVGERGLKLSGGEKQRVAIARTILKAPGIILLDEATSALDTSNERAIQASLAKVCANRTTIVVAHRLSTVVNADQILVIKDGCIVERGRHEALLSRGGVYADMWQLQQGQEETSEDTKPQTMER
UniProt O94973, sequence (O94973 whole entry, looked up): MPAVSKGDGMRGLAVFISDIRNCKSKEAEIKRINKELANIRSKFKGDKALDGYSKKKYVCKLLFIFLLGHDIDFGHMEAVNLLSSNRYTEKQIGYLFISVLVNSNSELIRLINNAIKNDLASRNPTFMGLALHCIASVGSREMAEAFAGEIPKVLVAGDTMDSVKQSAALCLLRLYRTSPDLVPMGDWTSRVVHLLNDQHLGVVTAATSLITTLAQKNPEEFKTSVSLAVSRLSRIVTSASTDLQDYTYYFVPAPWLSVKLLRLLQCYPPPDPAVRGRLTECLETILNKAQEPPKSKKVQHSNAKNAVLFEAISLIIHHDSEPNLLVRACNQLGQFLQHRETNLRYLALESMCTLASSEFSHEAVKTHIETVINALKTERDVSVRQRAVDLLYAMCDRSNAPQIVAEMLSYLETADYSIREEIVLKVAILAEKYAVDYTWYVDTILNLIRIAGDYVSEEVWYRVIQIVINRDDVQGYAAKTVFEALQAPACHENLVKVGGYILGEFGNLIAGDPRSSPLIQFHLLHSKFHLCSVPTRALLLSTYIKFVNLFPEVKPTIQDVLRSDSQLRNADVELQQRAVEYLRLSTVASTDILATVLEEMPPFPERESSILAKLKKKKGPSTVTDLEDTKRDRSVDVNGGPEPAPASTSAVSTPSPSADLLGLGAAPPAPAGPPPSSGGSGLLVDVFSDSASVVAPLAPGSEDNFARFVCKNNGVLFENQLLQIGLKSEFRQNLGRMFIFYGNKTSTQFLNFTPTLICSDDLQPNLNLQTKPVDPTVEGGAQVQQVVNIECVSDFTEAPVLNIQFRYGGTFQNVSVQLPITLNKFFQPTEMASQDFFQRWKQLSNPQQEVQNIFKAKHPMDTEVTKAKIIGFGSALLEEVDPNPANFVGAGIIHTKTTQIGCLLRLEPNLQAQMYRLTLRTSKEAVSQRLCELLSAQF
Target AARSD1 isoform 3 (UniProt Q9BTE6) has a log2 fold change of 0.008.
ALDH6A1 (UniProt Q02252) showed a log2 fold change of -0.043.
In the case of ATP6V1H (UniProt Q9UI12), the log2 fold change is reported as 0.045.
ALG5 (UniProt Q9Y673) was tested, and the log2 fold change was 0.003.
With ARHGAP1 (UniProt Q07960) the log2 fold change was 0.021.
With BMP2K (UniProt Q9NSY1) the log2 fold change was -0.042.
AHCYL1 (UniProt O43865) was tested, and the log2 fold change was 0.086.
For ANKZF1 (UniProt Q9H8Y5), the log2 fold change was -0.108.
Work on AIP (UniProt O00170) yielded a log2 fold change of 0.048.
Work on ATP23 (UniProt Q9Y6H3) yielded a log2 fold change of 0.027.
BRD4 (UniProt O60885) was tested, and the log2 fold change was -0.003.
With BCCIP (UniProt Q9P287) the log2 fold change was 0.015.
For BTBD6 (UniProt Q96KE9), the log2 fold change was -0.057.
In the case of ABCB6 (UniProt Q9NP58), the log2 fold change is reported as 0.069.
ATAD3B (UniProt Q5T9A4) gave a log2 fold change of -0.002.
With BCL9L (UniProt Q86UU0) the log2 fold change was -0.048.
AP2A2 isoform 2 (UniProt O94973) was tested, and the log2 fold change was 0.004.
With ADK (UniProt P55263) the log2 fold change was 0.005.
Target AKR1C2 (UniProt P52895) has a log2 fold change of 0.085.
Target BCLAF1 (UniProt Q9NYF8) has a log2 fold change of -0.018.
In the case of ACO2 (UniProt Q99798), the log2 fold change is reported as -0.244 (active).
In the case of ALDH2 (UniProt P05091), the log2 fold change is reported as 0.022.
In the case of ATF7 isoform 6 (UniProt P17544), the log2 fold change is reported as -0.055.
AMD1 (UniProt P17707) was tested, and the log2 fold change was -0.002.
ARFIP1 (UniProt P53367) was tested, and the log2 fold change was 0.62.
AKT1 (UniProt P31749) showed a log2 fold change of 0.184.
ABCA4 (UniProt P78363) gave a log2 fold change of -0.073.
Target BLOC1S3 (UniProt Q6QNY0) has a log2 fold change of 0.012.
ARL2BP (UniProt Q9Y2Y0) was tested, and the log2 fold change was 0.104.
AGPS (UniProt O00116) was tested, and the log2 fold change was 0.031.
Target AMFR (UniProt Q9UKV5) has a log2 fold change of 0.058.
AGPAT1 (UniProt Q99943) gave a log2 fold change of 0.029.
For BOP1 (UniProt Q14137), the log2 fold change was 0.041.
For AKAP8L (UniProt Q9ULX6), the log2 fold change was -0.058.
With ATP2A3 isoform 2 (UniProt Q93084) the log2 fold change was 0.014.
Target ATAD1 (UniProt Q8NBU5) has a log2 fold change of -0.022.

— the supplement of paper PMC10849652
